Compound activity deposited in PubChem BioAssay by National Center for Advancing Translational Sciences (NCATS).
KB-V1 cytotox: KB-V1 MDR subline cytotoxicity. KB-V1 MDR cells viability, CellTiter-Glo, 72 h. Potency, µM (titrated, usually from 46.1 µM), actives largely listed as cytotoxic. 3.4% of 400,000 active; also: potency is read from the fitted curve at half-maximal effect; % is scaled to controls: 0 for no effect and ±100 for the full control effect; nearly all actives have a fitted effect of over 60% in size
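KB-V1, DMEM (no phenol red) + 10% FBS; cpd pin-transferred, titration series; 72 h, 37 degrees C; CellTiter-Glo, luminescence. Data normalized, curve-fit.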
SW480 rerep: DNA re-replication induction in SW480 cells. Potency, µM (titrated, usually from 46.1 µM), inactives show at the top dose re-replication activation, usual class: activators. SW480 DNA re-replication, Hoechst DNA content imaging, 48 h. AID 624297. 1.8% of 340,000 active; also: potency is read from the fitted curve at half-maximal effect; % of control where 0% means no effect; nearly all actives have a fitted effect of over 55% in size
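Treated cells incubate 48 hr (37 C, 5% CO2), are stained 40 min with Hoechst, and nuclear fluorescence is enumerated; a rise in nuclei with high DNA signal marks re-replication.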
MCF10A rerep: induces DNA re-replication in MCF 10a normal breast cells. MCF 10A DNA re-replication, Hoechst nuclear intensity, 48 h. Potency, µM (highest dose often 46.1 µM), for inactives: at the highest dose activity, positive = re-replication, hits mostly activators. 2.9% of 350,000 active. AID 624296; also: potency is read from the fitted curve at half-maximal effect; % of control where 0% means no effect; nearly all actives have a fitted effect of over 50% in size
S-ASM inh: human S-ASM enzyme inhibition | 0.006% of 340,000 active | Potency, µM (titrated, usually from 57.5 µM), for the others: at the highest dose activity change, negative = inhibition, most hits filed as inhibitors | P17405 | AID 504937 | placental ASM, HMU-PC fluorogenic substrate, 60 min; also: potency is read from the fitted curve at half-maximal effect
Target sequence (P17405 47-631 limits assumed): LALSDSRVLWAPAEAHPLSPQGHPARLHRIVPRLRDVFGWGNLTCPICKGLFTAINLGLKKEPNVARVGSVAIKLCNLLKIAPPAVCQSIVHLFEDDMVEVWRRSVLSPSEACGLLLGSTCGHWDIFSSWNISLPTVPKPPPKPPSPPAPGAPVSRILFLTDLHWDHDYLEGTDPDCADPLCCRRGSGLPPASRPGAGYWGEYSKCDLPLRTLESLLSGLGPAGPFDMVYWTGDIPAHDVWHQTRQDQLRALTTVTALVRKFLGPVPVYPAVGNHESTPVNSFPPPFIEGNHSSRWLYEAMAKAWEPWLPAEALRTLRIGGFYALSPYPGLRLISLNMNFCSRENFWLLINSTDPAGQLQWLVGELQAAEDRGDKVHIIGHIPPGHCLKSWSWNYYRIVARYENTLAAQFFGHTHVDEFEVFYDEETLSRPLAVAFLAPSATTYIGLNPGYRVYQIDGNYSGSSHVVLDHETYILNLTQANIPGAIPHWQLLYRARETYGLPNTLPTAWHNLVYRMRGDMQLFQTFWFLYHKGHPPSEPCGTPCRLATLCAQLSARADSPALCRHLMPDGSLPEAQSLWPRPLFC
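Steps: dispense placental human ASM, pin compound, wait 10 min at room temperature, add HMU-PC0 substrate at 9 uM final, incubate 60 min at 37 °C, add stop solution raising pH to 10, read fluorescence.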
Giardia killer: Giardia lamblia killing | Giardia lamblia trophozoite viability | activity change, % at 7.66 µM, hits read low | 0.15% of 340,000 active; in the data active = activity change below about -80%; inconclusive = between about -30% and that limit;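 also: parasites exposed to compound for two days anaerobically before the ATP read; % is scaled to controls: 0 for no effect and ±100 for the full control effect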
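ATP-content bioluminescence gauges trophozoite survival. Cells (100/well) receive compound and incubate anaerobically for 48 hrs at 37 deg C; detection reagent follows for 15-30 min at room temperature.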
KB-3-1 tox: KB-3-1 parental cell cytotoxicity | KB-3-1 viability, CellTiter-Glo ATP luminescence, 72 h | Potency, µM (doses to about 46.1 µM), usual class: cytotoxic | 1.4% of 400,000 active; also: potency is read from the fitted curve at half-maximal effect; % is scaled to controls: 0 for no effect and ±100 for the full control effect; nearly all actives have a fitted effect of over 60% in size
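Using CellTiter-Glo luminescence, growth of non-resistant KB-3-1 adenocarcinoma cells is assessed 72 h after pin-tool compound addition at 37 °C. Normalized responses across the concentration series yield fitted curves.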
An asterisk follows results filed as active; i = inactive; ? = inconclusive; . = no result given. Compounds with a hit are over-represented: about 6.9% of the library has one in this group of screens. Unless noted, calls follow the shape of the dose curve; as a rule, active = well fitted curve in the direction sought with a large enough effect; inconclusive = small, poorly fitted or top-dose-only effect, or another doubt; inactive = no such curve, though single readings can be large; an effect the other way counts as inactive or inconclusive.

SMILES	KB-V1 cytotox	SW480 rerep	MCF10A rerep	S-ASM inh	Giardia killer	KB-3-1 tox
COc1ccc(-c2nnc(SCC(=O)Oc3cc(C)ccc3C)o2)cc1	i	.	.	.	.	i
COc1cc(OC)c(OC)cc1/C=C/c1nc2cc3ccccc3cc2c(=O)n1-c1ccc(F)cc1F	i	.	.	.	.	11.6µM*
O=[N+]([O-])c1ccc2nc(-c3ccc(Cl)cc3)n(OCc3ccccc3)c2c1	i	-10.7%	6.9%	2.8%	-19.9	i
CCCn1c(C(O)c2ccc(C)cc2)nc2ccccc21 (centres undefined)	i	-2.0%	?	2.7%	-8.3	i
CCCC1O[C@@H]2C[C@H]3[C@@H]4CCC5=CC(=O)C=C[C@]5(C)[C@H]4[C@@H](O)C[C@]3(C)[C@]2(C(=O)CO)O1 (some centres undefined)	i	-27.3%	5.5%	-2.9%	?	i
COc1c(C)cc(Br)cc1C(=O)NC(=S)NCc1ccco1	.	-0.2%	?	-3.4%	5.6	.
CCc1ccc(C(=O)c2cn(CC(=O)Nc3cc(C)ccc3C)c3nc(C)ccc3c2=O)cc1	i	.	.	.	.	i
Cc1cc(NC2CCCC2)n2ncc(-c3ccccc3)c2n1	i	0.8%	?	14.6%	-24.1	?
CCOC(=O)c1c(-c2ccc(OC)cc2)nc2nonc2c1N	13µM*	-12.3%	-5.1%	-0.2%	8.9	?
CC(Oc1ccc(Cl)cc1)C(=O)N1CCN(C(=O)c2ccco2)CC1 (centres undefined)	20.6µM*	-9.6%	-5.3%	-0.8%	3.2	i
CCOC(=O)C1=C(c2ccccc2)NC(=S)NC1c1cccc([N+](=O)[O-])c1 (centres undefined)	14.6µM*	-1.8%	11.1%	0.9%	2.9	i
CCOc1ccc(-c2nnn(CC(=O)c3cc(OC)ccc3OC)n2)cc1	5.17µM*	6.4%	?	4.1%	1.3	14.6µM*
O=C(NCc1ccccn1)c1cn(-c2ccccc2)nc1-c1ccc(Cl)cc1	3.66µM*	-8.0%	?	-2.5%	0.1	i
COc1ccc(C(=O)CCN(C)C)c2ccccc12	i	.	.	.	.	i
COC(=O)C1=C(C)NC(=O)CC1c1ccccc1F (centres undefined)	i	?	5.8µM*	-2.9%	-7.7	i
O=C(NCC(c1ccc2c(c1)OCO2)N1CCN(c2ccccc2)CC1)C(=O)Nc1ccccc1 (centres undefined)	i	.	.	.	.	i
CN1CCN(C(=O)c2ccc3c(c2)N(C)C(=O)/C(=C/c2cccc(Cl)c2)S3)CC1	i	4.4%	13µM*	-0.2%	-3.4	i
Cc1ccccc1N/N=C/c1c(C)nc2ccccn12	i	14.2%	16.4µM*	44.6%	-25.8	i
CCOc1ccccc1NC(=S)Nc1ncccc1C	20.6µM*	?	18.4µM*	-0.3%	-2.9	18.4µM*
O=S(=O)(c1ccc(C(F)(F)F)cc1)N1CCN(c2nc(-c3cccs3)nc3ccccc23)CC1	.	.	.	.	3.2	.
CO[C@H]1OC2O[C@@]3(C)CC[C@H]4[C@H](C)CC[C@@H]([C@H]1C)[C@@]24OO3 (some centres undefined)	.	?	6.0%	.	.	.
CCN1C(=O)C(Cc2nc3ccccc3c(=O)n2-c2cccc(C)c2)c2ccccc21 (centres undefined)	i	.	.	.	.	i
CCOc1ccc(C=Nc2ccc(/C=C/c3ccnc4ccccc34)cc2)cc1OCC	i	.	.	.	.	i
O=C(COCc1cc(-c2ccco2)on1)Nc1ccc(OC(F)(F)F)cc1	?	.	.	.	.	i
Cc1cc(OCC(=O)Nc2sc3c(c2C#N)CC(C)(C)NC3(C)C)c(C(C)C)cc1Cl	i	12.2%	18.4µM*	?	10.1	i
SMILES	KB-V1 cytotox	SW480 rerep	MCF10A rerep	S-ASM inh	Giardia killer	KB-3-1 tox
CCn1c(C)c(C2=CCN(S(=O)(=O)c3ccccc3)CC2)c2ccccc21	10.3µM*	?	?	-2.5%	12.7	?
COc1ccc(-c2nc(C)c(CCNC(=O)C(=O)Nc3ccccc3C#N)s2)cc1OC	i	.	.	.	.	i
Cc1nc2nc[nH]n2c(=O)c1CCC(=O)Nc1ccc(F)cc1	i	.	.	.	.	i
CCc1cccc2c1NC(=O)C21N2CCCC2C(C(=O)c2ccc3ccccc3c2)C12C(=O)Nc1ccccc12 (centres undefined)	?	?	14.5%	-6.8%	1.9	16.4µM*
Cc1cc2occ(CC(=O)NCc3cccs3)c2cc1C(C)C	20.6µM*	-1.8%	5.8%	-1.5%	-3.2	i
CC(=O)N1CCc2c(sc3c2c(=O)n(-c2ccccc2Cl)c(=O)n3Cc2cccc(C)c2)C1	i	.	.	.	.	i
CC(=O)Nc1nc2c(F)cccc2s1	?	-18.2%	5.8%	6.3%	23.0	i
CC(C)(c1ccccc1)c1ccc(OCC(O)CNC2CCN(Cc3ccccc3)CC2)cc1 (centres undefined)	18.4µM*	10.8%	?	-0.8%	-6.2	?
COc1ccccc1N1CCN(CCCCCCOc2ccc(F)cc2)CC1	3.66µM*	?	?	3.3%	0.9	?
CCOc1ccc(S(=O)(=O)NCC(c2ccc3c(c2)OCO3)N2CCN(C)CC2)cc1 (centres undefined)	i	6.51µM*	9.3%	1.3%	-5.4	i
COc1ccc(OC)c(S(=O)(=O)NCCc2sc(-c3ccc(C)cc3)nc2C)c1	?	.	.	.	.	i
Cc1cccc(NC(=O)c2cccc(S(=O)(=O)Nc3c(C)n(C)n(-c4ccccc4)c3=O)c2)c1	14.6µM*	-1.9%	0.5%	0.1%	11.8	i
O=C(Cn1cnc2c(nnn2Cc2ccc(F)cc2)c1=O)NCc1ccc(F)cc1	i	-1.8%	?	4.4%	-26.6	?
CCN(Cc1ccccc1)c1ccc(/C=C/c2ccnc3ccccc23)cc1	i	.	.	.	.	i
Cc1ccc(C)c(OCCn2cc(C(=O)c3ccco3)c3ccccc32)c1	i	.	.	.	.	i
Cc1onc(-c2ccccc2Cl)c1C(=O)NC(=S)Nc1ccc(C(C)C)cc1	i	-6.9%	4.1%	-3.0%	27.1	i
O=C(CSc1nnc(-c2ccc3c(c2)OCO3)n1-c1ccccc1)c1ccccc1	8.2µM*	-1.6%	-3.3%	-1.4%	6.4	i
CCc1nnc(NC(=O)C2Cc3ccccc3CN2S(=O)(=O)c2c(C)c(C)cc(C)c2C)s1 (centres undefined)	10.3µM*	14.4%	?	-2.7%	2.9	i
COc1ccc(-c2sc3cc4c(cc3c2C#CC2(O)CCCCC2)OCO4)cc1	i	-1.6%	23.1µM*	-5.2%	-14.8	i
COc1ccc(C2=NN(C(=O)COc3ncnc4ccccc34)C(c3ccco3)C2)cc1 (centres undefined)	i	?	16.0%	-27.2%	11.1	i
